Results filed as inconclusive are left out. Where a call stands in place of a potency, no number is given. Calls of active or inactive are those of the source. Calls come from the whole dose curve; as a rule, active = well fitted inhibition curve with a large enough effect; inconclusive = small, poorly fitted or top-dose-only effect; inactive = flat fitted curve, though single readings scatter.
Legend:
Experiment in all cases: qHTS profiling for inhibitors of Plasmodium falciparum proliferation (AID 504749); note: nearly all actives have a fitted effect of over 60% in size
Conditions in all cases: P. falciparum in erythrocytes, SYBR Green DNA, 72 h; series mostly up to 28.7 µM
[1] = tested on: DIV17
Outline: (§1)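 Each compound contacts P. falciparum-infected red blood cells for 72 h at 37 C; lysis buffer (Tris, EDTA, saponin, Triton X, SYBR Green I) is added and fluorescence measured next morning; values normalized to controls.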

[2] = tested on: DIV30
Outline: as §1

[3] = tested on: Dd2
Outline: as §1

[4] = tested on: FAB9
Outline: as §1

[5] = tested on: GB4
Outline: as §1

[6] = tested on: HB3
Outline: as §1

[7] = tested on: JCK
Outline: as §1

[8] = tested on: N140
Outline: as §1

[9] = tested on: ECU
Outline: as §1

[10] = tested on: ICS
Outline: as §1
Potency is the fitted concentration of half-maximal effect.

Row | Compound | Potency [1] | outcome [2] | Potency [3] | Potency [4] | Potency [5] | Potency [6] | Potency [7] | Potency [8] | Potency [9] | Potency [10]
1 | Cc1c(NC(C)C)c(=O)n(-c2ccccc2)n1C | inactive | inactive | inactive | inactive | inactive | inactive | inactive | inactive |  | 
2 | Nc1ccc(S(=O)(=O)c2ccc(N)cc2)cc1 | inactive | inactive | inactive | inactive | inactive | inactive | inactive | inactive | inactive | inactive
3 | CCOC(N)=O | inactive | inactive | inactive | inactive | inactive | inactive | inactive | inactive | inactive | inactive
4 | Cc1cc(C)c(NC(=O)CN(CC(=O)O)CC(=O)O)c(C)c1Br | inactive | inactive | inactive | inactive | inactive | inactive | inactive |  |  | inactive
5 | Cc1c(N(C)C)c(=O)n(-c2ccccc2)n1C | inactive | inactive | inactive | inactive | inactive | inactive | inactive | inactive | inactive | inactive
6 | O=C(/C=C/c1ccccc1)OCc1ccccc1 | inactive | inactive | inactive | inactive | inactive | inactive | inactive | inactive | inactive | 
7 | CN(C/C=C/C#CC(C)(C)C)Cc1cccc2ccccc12 | inactive | inactive | inactive | inactive | inactive | inactive | inactive | inactive | inactive | 
8 | O=C(O)CCCCC1CCSS1 (stereo unspecified) | inactive | inactive | inactive | inactive | inactive | inactive | inactive | inactive | inactive | inactive
9 | NS(=O)(=O)c1ccc(C(=O)O)cc1 | inactive | inactive | inactive | inactive | inactive | inactive | inactive | inactive | inactive | inactive
10 | COc1ccc(Cc2cnc(N)nc2N)cc1OC | inactive | inactive | inactive | 7.94 µM (active) | 2.39 µM (active) |  | inactive | inactive | 3.98 µM (active) | inactive
11 | Cc1[nH]c(C)c(Cl)c(=O)c1Cl | inactive | inactive | inactive | inactive |  | inactive | inactive | inactive | inactive | 
12 | CC1CC(OC(=O)c2ccccc2O)CC(C)(C)C1 (stereo unspecified) | inactive | inactive | inactive | inactive | inactive | inactive | inactive | inactive | inactive | inactive
13 | CC(=O)OC[C@H]1O[C@@](COC(C)=O)(O[C@H]2O[C@H](COC(C)=O)[C@@H](OC(C)=O)[C@H](OC(C)=O)[C@H]2OC(C)=O)[C@@H](OC(C)=O)[C@@H]1OC(C)=O | inactive | inactive | inactive | inactive | inactive | inactive | inactive |  |  | inactive
14 | Nc1ncnc2c1ncn2[C@@H]1O[C@H](COP(=O)(O)O)[C@@H](O)[C@H]1O | inactive | inactive | inactive | inactive | inactive | inactive | inactive | inactive | inactive | 
15 | CC(=O)OCC(COC(C)=O)OC(C)=O | inactive | inactive | inactive | inactive | inactive | inactive | inactive | inactive | inactive | inactive
16 | CC(=O)Nc1cccc(O)c1 | inactive | inactive | inactive | inactive | inactive | inactive | inactive | inactive | inactive | inactive
17 | NC(=O)NS(=O)(=O)c1ccc(N)cc1 | inactive | inactive | inactive | inactive | inactive | inactive | inactive | inactive | inactive | 
18 | Cc1cc(-n2nc3ccc(Cl)cc3n2)c(O)c(C(C)(C)C)c1 | inactive | inactive | inactive | inactive | inactive | inactive | inactive |  |  | inactive
19 | O=C1C(c2[nH]c3ccccc3c2O)=Nc2ccccc21 |  |  | inactive | inactive |  |  | inactive |  |  | 
20 | CCCCCCCCCCOc1cc2c(=O)c(C(=O)OCC)c[nH]c2cc1OCC | 0.0067 µM (active) |  | 0.0028 µM (active) | 0.005 µM (active) | 0.0021 µM (active) | 0.002 µM (active) | 35.5 nM (active) | 0.0022 µM (active) | 0.0028 µM (active) | 0.0032 µM (active)
21 | CCCCCC(C)N (stereo unspecified) |  | inactive | 11.2 µM (active) | inactive | inactive |  | inactive |  |  | 5.01 µM (active)
22 | O=C1c2ccccc2S(=O)(=O)N1CCCCN1CCN(c2ncccn2)CC1 |  | inactive | inactive | inactive | inactive | inactive | inactive | inactive | inactive | inactive
23 | Cc1cccc(C(=O)O)c1O |  | inactive | inactive | inactive | inactive | inactive | inactive | inactive | inactive | inactive
24 | N[C@@H](Cc1ccc(O)cc1)C(=O)O | inactive |  | inactive | inactive | inactive | inactive | inactive | inactive | inactive | inactive
25 | CCN1CC(CCN2CCOCC2)C(c2ccccc2)(c2ccccc2)C1=O (stereo unspecified) | inactive | inactive | 12.6 µM (active) | inactive |  | inactive | inactive |  |  | 
26 | CC1CCN(CCCC(=O)c2ccc(F)cc2)CC1 |  | inactive | inactive | inactive | inactive | inactive | inactive | inactive | inactive | inactive
27 | CCN(CC)CCOC(=O)C(c1ccccc1)c1ccccc1 | inactive | inactive |  | inactive |  | inactive | inactive | inactive | inactive | 

Row | Compound | Potency [1] | outcome [2] | Potency [3] | Potency [4] | Potency [5] | Potency [6] | Potency [7] | Potency [8] | Potency [9] | Potency [10]
28 | O=C1c2ccccc2C(=O)C1c1ccc(Br)cc1 |  | inactive | 11.2 µM (active) | inactive | 9.53 µM (active) | inactive | inactive | inactive |  | 11.2 µM (active)
29 | CC[N+](CC)(CC(=O)Nc1c(C)cccc1C)Cc1ccccc1 |  | inactive | inactive | inactive | inactive | inactive | inactive | inactive | inactive | inactive
30 | NC(=O)c1ccc([N+](=O)[O-])cc1Cl |  | inactive | inactive | inactive |  | 12.6 µM (active) | inactive |  |  | 4.47 µM (active)
31 | Cc1cc(NC(=O)C2=C(O)c3ccccc3S(=O)(=O)N2C)no1 |  | inactive | inactive | inactive | inactive | inactive | inactive | inactive | inactive | inactive
32 | CC(=O)N[C@@H](Cc1ccc(O)cc1)C(=O)O | inactive |  | inactive | inactive | inactive | inactive | inactive | inactive | inactive | inactive
33 | COC(=O)c1ccccc1C(=O)c1ccc(OCCN2CCCCC2)cc1 |  | inactive |  | inactive | inactive | inactive | inactive | inactive | inactive | inactive
34 | CCCCCCCCCCC(CO)CCCCCCCC (stereo unspecified) |  | inactive | inactive | inactive |  | inactive | inactive | inactive | inactive | 8.91 µM (active)
35 | Cc1ccc(S(=O)(=O)NC(=O)NC2CCCCC2)cc1 | inactive | inactive |  | inactive | inactive | inactive | inactive | inactive | inactive | inactive
36 | Cc1cc(O)cc(C)c1Cl |  |  |  | inactive |  |  |  |  |  | 3.55 µM (active)
37 | FC(F)(F)C(Cl)Br (stereo unspecified) |  | inactive | inactive | inactive | inactive | inactive | inactive | inactive | inactive | inactive
38 | COc1ccc(C(=O)NCc2ccc(OCCN(C)C)cc2)cc1OC |  | inactive | inactive | inactive | inactive | inactive | inactive | inactive | inactive | inactive
39 | COc1cc(O)cc(O)c1 |  | inactive | inactive | inactive | inactive | inactive | inactive | inactive | inactive | inactive
40 | O=C(c1ccccc1)C(O)c1ccccc1 (stereo unspecified) |  | inactive | inactive | inactive |  | inactive | inactive | inactive | inactive | inactive
41 | CC(CN(C)C)C(C)(O)Cc1ccc(Cl)cc1 (stereo unspecified) | 6.01 µM (active) |  | 7.94 µM (active) | inactive | 6.75 µM (active) | inactive | inactive |  |  | 
42 | CC(=O)Nc1ccc(OCCOCCOc2ccc(NC(C)=O)cc2)cc1 |  | inactive | inactive | inactive | inactive | inactive | inactive | inactive | inactive | inactive
43 | O=C(O)c1cc(=O)c2ccccc2o1 |  | inactive | inactive | inactive |  | inactive | inactive | inactive | inactive | inactive
44 | Cn1c([N+](=O)[O-])cnc1COC(N)=O |  | inactive | inactive | inactive | inactive | inactive | inactive | inactive | inactive | inactive
45 | CCCCCCCCCCCCCCCCCCO |  | inactive | inactive | inactive | inactive | inactive | inactive | inactive | inactive | inactive
46 | CC(=O)N(CC(O)CO)c1c(I)c(C(=O)NCC(O)CO)c(I)c(C(=O)NCC(O)CO)c1I (stereo unspecified) |  | inactive | inactive | inactive |  | 10 µM (active) | inactive |  |  | 7.08 µM (active)
47 | NC(=O)CCCCC1CCSS1 (stereo unspecified) |  |  | inactive | inactive |  |  | inactive | inactive |  | 
48 | NCc1ccc(S(N)(=O)=O)cc1 |  | inactive | inactive | inactive |  | 3.98 µM (active) | inactive | inactive | inactive | 2.51 µM (active)
49 | CN1C[C@@H]2C[C@H]1CN2c1cc2c(cc1F)c(=O)c(C(=O)O)cn2C1CC1 | inactive |  | 1.41 µM (active) | inactive |  | inactive | inactive |  |  | 
50 | Cc1cc(OI)c(C(C)C)cc1-c1cc(C(C)C)c(OI)cc1C | 13.5 µM (active) |  | 10 µM (active) | inactive | 13.5 µM (active) |  | inactive | 12.6 µM (active) |  | 
51 | O=C1CC[C@@H](C(=O)O)N1 |  | inactive | inactive | inactive |  | inactive | inactive | inactive | inactive | 
52 | Nc1c2c(nc3c1CCC3)CCCC2 | 15.1 µM (active) |  | 12.6 µM (active) |  | 16.9 µM (active) | 10 µM (active) |  |  |  | 12.6 µM (active)
53 | Nc1ncnc(Nc2ccccc2)n1 |  | inactive | inactive | inactive | inactive | inactive | inactive | inactive | inactive | inactive
